Test [1] can be described thus: inhibitors of TNFa-induced NFkB p65 translocation, primary screen, imaging, HUVEC, MLSMR starter and 10KST1 sets (AID 438;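 active = inhibition above 20% together with a positive visual image hit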;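 also: compound added about 3h40 before a 20 min TNFalpha stimulation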;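 as to inhibition: signal is the nuclear over cytoplasmic p65 intensity ratio per well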). Particulars: HUVEC TNFa-induced p65 nuclear translocation; cell count: measured here: nuclei count (cytotoxicity indicator), at 2.08 µM; inhibition: at 2 µM, stronger effect = higher value, 0% TNFa-plus-vehicle, 100% no-TNFa wells.
Test [2] is described as follows: inhibitors of mutant huntingtin aggregation, primary screen, imaging, exon1htt(103Q)mCFP cells, high-content imaging (AID 483;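 active = visual image review flags a hit and inhibition of aggregation exceeds 20%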;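 also: compound exposure lasted 3 days before fixation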;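 as to nuclei count: percent of the per-plate median nuclei count of sample wells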). Particulars: exon1htt(103Q)mCFP cell line, aggregate imaging, at 2 µM; inhibition of aggregation: stronger effect = higher value; nuclei count: measured here: cell count, toxicity.
Test [3] is described as follows: inhibitors of E-selectin induction by TNFa, primary screen, imaging, HUVEC, immunofluorescence, MLSMR starter and 10KST1 sets (AID 487;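 active = visually confirmed hit in the image check and inhibition above 20%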;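 as to inhibition: signal is fraction of cell area covered by stained E-selectin grains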;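 as to nuclei count: 100% = median nuclei count of all wells on the same plate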). Conditions: HUVEC TNFalpha-induced E-selectin immunofluorescence imaging, at 2 µM; inhibition: stronger effect = higher value; nuclei count: measured here: cell number, toxicity.
Test [4] can be described thus: DUSP6 inhibitors restoring Erk phosphorylation by chemical complementation, primary imaging in DUSP6-transfected HeLa (AID 609;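 active = compounds giving at least 50% inhibition in the cell-based MKP-3 phosphatase rescue imaging test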;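 as to inhibition: phospho-Erk level distribution per well compared with pooled transfected vehicle control wells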). Particulars: HeLa MKP-3 transfected, phospho-Erk imaging KS statistic, at 10 µM, cells stimulated with TPA for 15 min.
Test [5] concerns the target Dual specificity protein phosphatase 6 (Homo sapiens) (UniProt Q16828). The description is as above. Particulars: HeLa MKP-3 transfected, phospho-Erk imaging KS statistic; at 10 µM; stronger effect = higher value; cells stimulated with TPA for 15 min.
Test [6] concerns the target Voltage-gated potassium channel subunit beta-2 (Rattus norvegicus) (UniProt P62483). Put plainly: KvBeta enzyme negative modulators, primary screen, biochemical, NADPH fluorescence (AID 622;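 active = fluorescence slope higher than the sample average by over 3 SD, cut at about -0.22 in these data, passing the limit was not always enough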;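 also: slope of raw intensity against log time taken from 70 to 1610 s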). Particulars: recombinant KvBeta, 4-cyanobenzaldehyde reduction, at 10 µM, stronger effect = higher value.
Test [7] shares this target. Kind of test: KvBeta positive modulators, primary screen, biochemical, NADPH fluorescence (AID 623;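 active = NADPH fluorescence slope more negative than the mean of all samples by about 3 SD, 99.7% confidence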;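 also: fluorescence intensity change per second fitted from 20 to 320 s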). Particulars: Recombinant KvBeta, NADPH fluorescence decrease slope, 10 min; at 10 µM; stronger effect = lower value.
In test [8] the target is Alpha-2C adrenergic receptor (Homo sapiens) (UniProt P18825). Kind of test: modulators of alpha2C/GIRK thallium flux, primary screen, cell-based, HEK293 alpha2C/GIRK1/2 (AID 624).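 Also: slope of fluorescence ratio to pre-addition baseline per second over 15 to 24 s.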 Particulars: thallium flux BTC fluorescence, at 10 µM, actives lie on both sides.
Test [9] can be described thus: inhibitors of larval lipid processing in zebrafish, primary screen, whole organism, PED6 fluorescence, gall bladder and intestine (AID 686;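 active = a full or partial loss of lipid-probe fluorescence in the fish gall bladder, intestine or both, judged by eye; inactive = no fluorescence loss, or compound toxic to the fish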;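 also: larvae 5 to 7 days old with five fish per well; signal comes from phospholipase A2 cleavage of quenched PED6 carried via bile; overnight exposure to compound and PED6 before scoring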). Conditions: Zebrafish larvae PED6 lipid processing, fluorescence scoring; screened at 20 µM (by protocol).
Test [10] in a line: inhibitors of Chlamydomonas gravitaxis, primary screen, whole organism, Chlamydomonas reinhardtii, WT vs cilia-less mutant, absorbance, 96-well (AID 463189;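 active = inhibition at or above 50% relative to wild type and mutant plate controls; inactive = inhibition below 50%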;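 also: 0% = wild type cc124 cells in DMSO and 100% = ciliumless bld1 mutant cells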). Conditions: OD600 absorbance, 2 days, at 10 µM, stronger effect = higher value.
Test [11] is described as follows: inhibitors of Sendai virus-induced IRF3 signaling, primary screen, TLR/RLR signaling modifier project, cell-based, Sendai virus stimulus, luciferase, 10K MLSCN set (AID 602276;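 active = inhibition at or above 50% at 10 µM; inactive = inhibition below 50%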;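 also: firefly luciferase from ISG56 promoter only with Renilla not read in this screen; 0% = Sendai virus plus DMSO and 100% = medium plus DMSO without virus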). Particulars: HEK293 RL24 IRF3 luciferase reporter, at 10 µM, stronger effect = higher value.
Test [12] can be described thus: inhibitors of poly I:C-induced TLR3 signaling, primary screen, cell-based, poly I:C stimulus, luciferase, 10K MLSCN set (AID 602277;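 active = inhibition of the reporter signal at or above 50%; inactive = inhibition below 50%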). Conditions: HEK293-TLR3 RL24 IRF3 luciferase reporter, at 10 µM, stronger effect = higher value.
The mark [13] stands for this setting: measured here: cell density z-score.
Setting [14] is: measured here: nuclear c-Myc green intensity z-score.
Setting [15] is: measured here: nuclear pErk red intensity z-score, stronger effect = higher value.

Calls of active or inactive are those of the source.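 The calls were made as follows, unless noted: active = fluorescence slope after compound addition differing from the mean of all screened samples at 99.7% confidence, in either direction; inactive = the rest.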

In general, inhibition refers to the drop in the measured response relative to a control, in per cent.

Sequence of Dual specificity protein phosphatase 6 (Homo sapiens) (Q16828 whole entry, looked up): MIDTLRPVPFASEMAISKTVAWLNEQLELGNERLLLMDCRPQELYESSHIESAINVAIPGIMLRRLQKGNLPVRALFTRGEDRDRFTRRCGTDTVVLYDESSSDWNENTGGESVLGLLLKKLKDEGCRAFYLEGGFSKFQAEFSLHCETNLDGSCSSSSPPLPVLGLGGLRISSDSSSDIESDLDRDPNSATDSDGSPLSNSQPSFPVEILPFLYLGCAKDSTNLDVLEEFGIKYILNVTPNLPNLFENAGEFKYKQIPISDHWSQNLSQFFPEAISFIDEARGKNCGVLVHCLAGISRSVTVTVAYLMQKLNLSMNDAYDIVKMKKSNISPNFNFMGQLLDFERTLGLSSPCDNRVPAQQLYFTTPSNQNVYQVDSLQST
Sequence of Voltage-gated potassium channel subunit beta-2 (Rattus norvegicus) (P62483 whole entry, looked up): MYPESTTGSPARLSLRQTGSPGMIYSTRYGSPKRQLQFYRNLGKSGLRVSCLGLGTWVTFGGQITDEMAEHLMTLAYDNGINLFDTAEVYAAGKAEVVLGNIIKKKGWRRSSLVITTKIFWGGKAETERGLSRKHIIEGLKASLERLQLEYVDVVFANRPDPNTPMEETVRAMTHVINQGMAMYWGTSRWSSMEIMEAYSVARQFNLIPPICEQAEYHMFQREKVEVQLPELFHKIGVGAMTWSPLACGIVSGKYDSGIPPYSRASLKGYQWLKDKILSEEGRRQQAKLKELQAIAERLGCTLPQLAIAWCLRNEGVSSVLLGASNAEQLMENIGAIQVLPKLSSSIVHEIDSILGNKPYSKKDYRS
Sequence of Alpha-2C adrenergic receptor (Homo sapiens) (P18825 whole entry, looked up): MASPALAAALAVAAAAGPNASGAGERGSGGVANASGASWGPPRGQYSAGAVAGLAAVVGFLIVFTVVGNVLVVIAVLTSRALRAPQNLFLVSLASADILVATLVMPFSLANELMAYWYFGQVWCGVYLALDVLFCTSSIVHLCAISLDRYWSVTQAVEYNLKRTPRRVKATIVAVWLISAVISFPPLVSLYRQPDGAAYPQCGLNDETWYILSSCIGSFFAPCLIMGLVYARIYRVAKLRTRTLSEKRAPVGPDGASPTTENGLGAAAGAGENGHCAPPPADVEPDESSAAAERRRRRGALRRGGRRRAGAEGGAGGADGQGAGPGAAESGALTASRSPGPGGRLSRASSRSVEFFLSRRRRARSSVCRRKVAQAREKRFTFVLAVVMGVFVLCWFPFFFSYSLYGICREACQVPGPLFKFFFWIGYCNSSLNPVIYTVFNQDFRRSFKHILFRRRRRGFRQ

On to `Cc1cccc(N2C(=O)CC(N3CCN(Cc4ccc(Cl)cc4)CC3)C2=O)c1` (configuration not stated), for which the cell count in test [1] was found to be 544. The inhibition in [1] was -6.1% (inactive); in test [3] it was -107% (inactive); in [5], 3.56% (inactive); in test [10] it was -12.9% (inactive); in test [11] it was 16.4% (inactive); in [12] it was 18% (inactive). For the same compound, the inhibition of aggregation in test [2] was 17.3% (inactive). Also, the results for the nuclei count in test [2] and in test [3] were 110% and 132%, respectively. Besides, the z-score in test [4] (setting [13]) is 1.1; in test [4] (setting [14]) it was -1.84; in [4] (setting [15]) it was -0.334. For the same compound, in [6], the fluorescence slope is -0.551 (inactive). Also, the NADPH fluorescence slope in [7] was -3.6e-05 (inactive). Also, the slope in test [8] is 0.00524 (inactive). In [9], the call was inactive.

On to `COc1ccc(-c2nnc3sc(-c4c(OC)cccc4OC)nn23)cc1`, for which the cell count in test [1] worked out at 498. Besides, the inhibition was -7.5% (inactive) in [1]; -176% (inactive) in test [3]; -6.06% (inactive) in test [5]; 14.7% (inactive) in test [10]; 11.7% (inactive) in test [11]; 13% (inactive) in test [12]. Further, the inhibition of aggregation in test [2] is 26.2% (inactive). For the same compound, the nuclei count in [2] worked out at 28.4%; in test [3], 131%. The z-score in test [4] (setting [13]) is -0.466; in [4] (setting [14]) it was -2.13; in [4] (setting [15]) it was -0.0898. Moreover, the fluorescence slope in test [6] is -0.435 (inactive). Also, the NADPH fluorescence slope in test [7] is -0.000139 (inactive). The slope in test [8] is 0.00691 (inactive). Moreover, the compound was called inactive in test [9].

For `CN1CCCN=C1COC(=O)C(O)(c1ccccc1)C1CCCCC1` (configuration not stated), the cell count in test [1] came out at 703. Also, the inhibition was -0.1% (inactive) in test [1]; -113% (inactive) in test [3]; 3.45% (inactive) in test [5]; -8.88% (inactive) in test [10]; 19.2% (inactive) in test [11]; 50.5% (active) in test [12]. The inhibition of aggregation in test [2] is 15.9% (inactive). Further, the nuclei count amounted to 107% in [2] and 127% in [3]. For the same compound, the z-score was -0.149 in test [4] (setting [13]), -0.804 in [4] (setting [14]) and 0.222 in test [4] (setting [15]). For the same compound, the fluorescence slope in test [6] is -0.497 (inactive). Further, the NADPH fluorescence slope in [7] was -1.3e-05 (inactive). In test [8], the slope was 0.00478 (inactive). For the same compound, the compound was classed as inactive in test [9].

`COc1ccc2nc(S(=O)Cc3ncc(C)c(OC)c3C)[nH]c2c1` (configuration not stated): in [1], the cell count was 542. For the same compound, the inhibition was 1.6% (inactive) in test [1]; -24.2% (inactive) in [3]; 25.7% (inactive) in test [5]; 27% (inactive) in test [10]; -9.53% (inactive) in test [11]; -10.5% (inactive) in test [12]. Moreover, in test [2], the inhibition of aggregation is 2.2% (inactive). For the same compound, the results for the nuclei count in test [2] and in test [3] were 97.5% and 108%, respectively. For the same compound, the z-score is 0.164 in test [4] (setting [13]), 1.22 in [4] (setting [14]) and -0.909 in test [4] (setting [15]). The fluorescence slope in test [6] is -0.449 (inactive). For the same compound, in test [7], the NADPH fluorescence slope was -7.2e-06 (inactive). The slope in [8] was 0.00367 (inactive). For the same compound, the outcome in test [9] was inactive.

As for `COc1cccc(N2CCN(c3ncnc4c3[nH]c3ccc(F)cc34)CC2C)c1` (configuration not stated), in test [1], the cell count came to 342. In addition, the inhibition is -7% (inactive) in test [1]; 11.4% (inactive) in [3]; -3.5% (inactive) in test [5]; 25.3% (inactive) in test [10]; 2.95% (inactive) in [11]; 98.8% (active) in test [12]. Besides, the inhibition of aggregation in test [2] was 10.9% (inactive). The nuclei count in [2] turned out to be 92.8%; in [3], 127%. Further, the z-score in [4] (setting [13]) was 0.762; in [4] (setting [14]), 0.103; in [4] (setting [15]) it was -1.52. Moreover, the fluorescence slope in test [6] is -0.393 (inactive). Moreover, the NADPH fluorescence slope in [7] is -9.3e-05 (inactive). Further, the slope in test [8] is 0.00384 (inactive). In test [9], the outcome was inactive.

Regarding `COC(=O)CCC(=O)CN`, in test [1], the cell count amounted to 462. In addition, the inhibition was -0.2% (inactive) in test [1]; -32.6% (inactive) in test [3]; 14.6% (inactive) in test [5]; -6.73% (inactive) in test [10]; 5.54% (inactive) in test [11]; 25.1% (inactive) in test [12]. For the same compound, the inhibition of aggregation in [2] was 0.3% (inactive). Also, the nuclei count in [2] was found to be 95.2%; in test [3], 108%. Besides, the z-score in test [4] (setting [13]) was -0.857; in test [4] (setting [14]) it was 0.817; in [4] (setting [15]), -0.467. The fluorescence slope in [6] was -0.446 (inactive). Moreover, the NADPH fluorescence slope in [7] was -6.5e-05 (inactive). Also, the slope in test [8] is 0.00417 (inactive). In addition, in test [9], the compound was called inactive.

Values taken from PubChem BioAssay.
